Bioassay records: PubChem, several laboratories
Mdm2-MdmX inh = human Mdm2/MdmX binding inhibition. O15151+Q00987. SaOS-2 split-luciferase Mdm2/MdmX complementation, luminescence. inhibition, % at 8 µM. 330,000 tested, 3% active. AID 485346;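 active means inhibition of at least 50% at 8 µM in the primary screen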
Target sequence (O15151 whole entry, looked up): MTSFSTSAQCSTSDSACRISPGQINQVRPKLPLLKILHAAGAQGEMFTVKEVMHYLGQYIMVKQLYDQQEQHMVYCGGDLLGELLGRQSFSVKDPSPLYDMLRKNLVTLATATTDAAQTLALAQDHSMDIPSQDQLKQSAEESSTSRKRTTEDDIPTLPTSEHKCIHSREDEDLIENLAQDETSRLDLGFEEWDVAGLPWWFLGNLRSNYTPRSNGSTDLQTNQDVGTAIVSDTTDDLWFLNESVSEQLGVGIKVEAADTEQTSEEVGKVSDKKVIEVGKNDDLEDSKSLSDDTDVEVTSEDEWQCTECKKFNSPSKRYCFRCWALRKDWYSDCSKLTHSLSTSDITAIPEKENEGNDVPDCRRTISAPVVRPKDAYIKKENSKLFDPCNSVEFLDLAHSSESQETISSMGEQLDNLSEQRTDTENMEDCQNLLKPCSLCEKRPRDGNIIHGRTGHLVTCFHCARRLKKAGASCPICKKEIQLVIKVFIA
Target sequence (Q00987 whole entry, looked up): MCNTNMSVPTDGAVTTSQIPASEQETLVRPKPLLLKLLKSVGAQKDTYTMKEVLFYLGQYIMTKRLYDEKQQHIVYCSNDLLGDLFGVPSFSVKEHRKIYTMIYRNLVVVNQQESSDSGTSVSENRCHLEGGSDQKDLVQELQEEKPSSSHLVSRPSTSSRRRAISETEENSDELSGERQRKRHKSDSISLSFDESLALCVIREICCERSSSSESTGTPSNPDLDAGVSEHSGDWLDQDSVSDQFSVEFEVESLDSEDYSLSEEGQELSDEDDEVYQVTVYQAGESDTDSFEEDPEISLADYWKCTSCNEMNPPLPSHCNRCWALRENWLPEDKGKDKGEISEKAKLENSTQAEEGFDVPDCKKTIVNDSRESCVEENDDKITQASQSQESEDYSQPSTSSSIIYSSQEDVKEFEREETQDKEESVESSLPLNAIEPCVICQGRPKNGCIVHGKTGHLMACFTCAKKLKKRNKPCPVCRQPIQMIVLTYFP
MPTP inh = permeability transition pore inhibition; 360,000 tested, 1.4% active; isolated mouse mitochondria, Ca2+ swelling absorbance, 30 min; inhibition, % at 10 µM;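 active means inhibition of 50% or more, scaled per plate between neutral and stimulator controls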;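 further: 0% = DMSO wells given calcium and 100% = 1 mM EGTA wells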
CSC inhib = blocks cancer stem cells | cancer stem cell-like cells viability, luminescence | inhibition, % at 7.5 µM | 300,000 tested, 1.1% active | AID 2717; in the data active means inhibition above about 75%; tested in HMLE shEcad cells
Calb FLC = affects C. albicans growth with fluconazole | 300,000 tested, 0.57% active | AID 1979 | C. albicans CaCi-2 (fluconazole-resistant clinical isolate) + fluconazole, Alamar Blue growth, 48 h | growth inhibition, % (test concentration not listed);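 active means growth inhibition above about 58% in most replicates, limit read from the data, passing the limit was not always enough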;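 further: all wells also contain fluconazole at 8 µg/ml as a sub-toxic cotreatment; 0% = median of DMSO wells and 100% = median of geldanamycin control wells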
Beta apoptosis = blocks beta cell apoptosis; INS-1E cytokine-induced death, ATP luminescence, 48 h; percent of positive-control rescue, neutral wells zero; protection from apoptosis, % (no concentration beside the values); 300,000 tested, 0.8% active; AID 435005;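 active means Every replicate reaches about 75%, or at least half do and their mean reaches it too, limit read from the data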;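 further: 0% = cytokine-treated negative control wells and 100% = positive control rescue; higher means more ATP so stronger rescue from cytokine killing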
SKKanGAS inh = blocks kanamycin growth of S. pyogenes SKKanGAS strain; BacTiter-Glo, 6 h; inhibition, % at 7.5 µM; 300,000 tested, 1.3% active;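 active means mean replicate score, as percent of positive control median, at least 50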;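 further: strain carries kanamycin resistance gene driven by streptokinase promoter and grows in 40 µg/ml kanamycin; loss of luminescence reflects streptokinase promoter inhibition or plain growth inhibition; 0% = median of DMSO wells and 100% = positive control at its reference dose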
MPTP counter = membrane potential counter-screen of mitochondrial pore inhibitors. shares compounds with MPTP inh. isolated mitochondria, Rhodamine 123 fluorescence. inhibition, % at 10 µM. 5,000 tested, 78% active. AID 624504; in the data active means inhibition above about 22%;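 further: 0% = DMSO vehicle and 100% = positive control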
MPTP swell DR = MPTP inhibition, dose response swelling confirmation | 780 tested, 58% active | IC50, µM | shares compounds with MPTP inh | isolated mitochondria swelling, absorbance; in the data active means IC50 below about 20 µM
MPTP counter DR = MPTP inhibitor counter-screen activity, dose response; shares compounds with MPTP inh; isolated mitochondria counterscreen, fluorescence read-out; IC50, µM; 780 tested, 49% active; in the data active means IC50 below about 80 µM
* hit, by the source's call; ? = inconclusive; . = no result shown. Shown are actives, neighbours in structure and some others; about 5.4% of the full set was active somewhere.

SMILES | Mdm2-MdmX inh | MPTP inh | CSC inhib | Calb FLC | Beta apoptosis | SKKanGAS inh | MPTP counter | others
O=C(Nc1ccccc1)Nc1cccc(Cl)c1Cl | -75 | 93* | -10 | -77 | 14 | 5 | 97*
O=C1NC(=S)SC1=Cc1ccc(Cl)cc1 | . | 95* | . | . | . | . | 79*
COc1cc(NC(=O)C(C)C)ccc1NC(=O)c1cc2ccccc2o1 | -104 | 3 | -1 | 12 | 2 | -5 | .
O=C(Cc1cccs1)Nc1cccc(-c2nc3cc4ccccc4cc3[nH]2)c1 | . | 90* | 99* | 23 | 30 | 72* | 37*
N#Cc1ccc(-c2nc3ccc(Cl)cn3c2Cc2ccccc2C(F)(F)F)cc1 | . | 0 | . | . | . | . | .
Cc1ccc(C)c(NC(=O)C(Sc2nc3ccc(C)cc3[nH]2)c2ccccc2)c1 (configuration not stated) | 30 | 84* | 17 | 2 | 5 | 7 | 92*
CCc1ccc(NC(=O)C(=O)c2cn(CC(=O)N3CCCCC3)c3ccccc23)cc1 | 26 | 1 | 12 | 8 | -2 | 14 | .
CN(C)c1ccc(-c2ccnc3c2CC(C)(C(=O)NCC2CCOCC2)O3)cc1 (configuration not stated) | . | 0 | . | . | . | . | .
CC(C)CC(=O)NC(=S)Nc1ccc(N2CCN(C(=O)c3cccs3)CC2)cc1 | 43 | 93* | 5 | 1 | 40 | 16 | 64*
COc1ccc(Cl)cc1NS(=O)(=O)N1CCOCC1 | -5 | -1 | -23 | 7 | 4 | 2 | .
COc1cccc(C=NNC(=O)c2ccncc2)c1O | . | 2 | . | . | . | . | .
CN1CCN(c2ccc(-c3ccnn3C(=O)Nc3cccc(C(F)(F)F)c3)cc2)CC1 | -44 | 87* | 19 | . | 8 | . | 100*
O=C(Nc1nnc(S(=O)(=O)N2CCCCC2)s1)c1ccccc1Br | 25 | -1 | 22 | -15 | 3 | 21 | .
O=c1c2ccccc2sn1-c1ccc(S(=O)(=O)N2CCCCC2)cc1 | 30 | -3 | -7 | -2 | -9 | -3 | .
CC(C)CN(C(=O)c1cccc(F)c1)c1c(N)n(CC(C)C)c(=O)[nH]c1=O | 14 | 0 | 1 | -2 | 0 | 0 | .
Cc1cc(C)n2nc(SCC(=O)c3cc(C)n(-c4cc(C)on4)c3C)nc2n1 | 25 | 81* | -8 | -2 | 54 | 24 | 62*
Cc1cc(C)cc(NC(=O)Nc2ccc(-n3ccc(C(F)(F)F)n3)cc2)c1 | 37 | 87* | 104* | 4 | 30 | 1 | 83*
S=C(Nc1ccc(OCc2ccccc2)cc1)Nc1cccc(Cl)c1Cl | 3 | 86* | 4 | -22 | 1 | -12 | 79*
Fc1ccc(C2c3cccn3CCN2C(=S)Nc2cccc(Br)c2)cc1 (configuration not stated) | 16 | 90* | 26 | 8 | -10 | 14 | 66*
CCCCc1cc(=O)oc2cc(C)cc(OC(C)C(=O)NCC3CCC(C(=O)O)CC3)c12 (configuration not stated) | 27 | -2 | 0 | -4 | 0 | 6 | .
CC(C)c1ccc(/C=N/NC(=O)c2cccc(Cl)c2)cc1 | . | 74* | 91* | 3 | 12 | -4 | 65*
O=C(C1=C[C@H](c2ccc(C(F)(F)F)cc2)C[C@H](OCCCCO)O1)N1CCN(Cc2ccc3c(c2)OCO3)CC1 | 20 | -1 | 18 | -7 | 5 | 1 | .
O=S(=O)(Nc1nc2ccccc2nc1N1CCN(c2ccccc2F)CC1)c1ccc(Cl)cc1 | 26 | 79* | ? | 45 | 4 | 25 | 88*
COC(=O)c1cc(NC(=S)NCc2ccc(Cl)cc2)cc(C(=O)OC)c1 | -21 | 98* | 71 | 1 | 7 | 32 | 79*
c1ccc2c(c1)ncn2CCCOc1ccc2c(c1)CCC2 | -30 | 54* | -9 | -26 | 71 | ? | 60*
SMILES | Mdm2-MdmX inh | MPTP inh | CSC inhib | Calb FLC | Beta apoptosis | SKKanGAS inh | MPTP counter | others
CC1(C)Cc2c(cnn2-c2ccccc2)C(=O)/C1=N\NC(=O)c1ccncc1 | 19 | 0 | 10 | -4 | 0 | 7 | .
Clc1ccc(/C=C\c2nccc3c2[nH]c2ccccc23)cc1 | . | 70* | . | 4 | . | 37 | 83*
CCOC(=O)c1cccc(OCC(O)CNCCOc2ccccc2F)c1 (configuration not stated) | -27 | 74* | -1 | -21 | -13 | 0 | -12 | MPTP swell DR=8.9*;MPTP counter DR=>80
CC(=O)c1cccc(NC(=S)NCCCCc2ccccc2)c1 | 1 | 68* | . | -31 | -1 | 5 | 81*
CN(C)S(=O)(=O)c1cccc(NC(=S)Nc2cc(Cl)cc(Cl)c2)c1 | 12 | 88* | 3 | -27 | -2 | 6 | 93*
O=C1C2C3c4ccccc4C(c4ccccc43)C2C(=O)N1CN1CCOCC1 (configuration not stated) | 1 | -1 | 1 | -13 | 2 | -3 | .
COc1ccc(C(=O)O)cc1S(=O)(=O)N1CCN(c2ccccn2)CC1 | -8 | -2 | -6 | -6 | -3 | 1 | .
COc1ccccc1NS(=O)(=O)c1cccc(C(=O)NC2CCN(Cc3ccccc3)CC2)c1 | 26 | 80* | -2 | -14 | 60 | -2 | 87*
O=C(Nc1cc(S(=O)(=O)N2CCOCC2)ccc1O)c1ccc(S(=O)(=O)N2CCCCC2)cc1 | 6 | -1 | -17 | . | 2 | . | .
Cc1ccc(Nc2nc3nonc3[nH]c2=O)cc1C | 4 | 69* | 7 | 14 | 7 | 26 | 102*
O=C(c1cccc([N+](=O)[O-])c1)N1CCOCC1 | -14 | 3 | -8 | 1 | -9 | 9 | .
O=Cc1cc(N=Nc2cccc(C(=O)O)c2)ccc1O | 13 | 1 | 22 | -20 | 18 | 0 | .
COc1cc(C)c(NC(=S)Nc2cccc(Cl)c2)cc1OC | 4 | 83* | -14 | -13 | -5 | -3 | 83*
N=C(N)SCc1cn(-c2ccccc2)nc1-c1ccc(Br)cc1 | . | 76* | . | -22 | . | 34 | -10
CCOC(=O)N1CCC(Nc2c(Nc3ccc(F)cc3)c(=O)c2=O)CC1 | 4 | 6 | -9 | 1 | -2 | -2 | .
COc1ccc(OC)c(C2C(C(=O)N(C)C)=C(C)Nc3nc4ccccc4n32)c1 (configuration not stated) | 19 | -6 | -19 | -17 | -5 | -3 | .
CCN1CCN(C(=O)Cn2ncc3c([nH]c4ccc(C)cc43)c2=O)CC1 | -15 | -2 | -17 | -15 | -4 | -2 | .
Cc1c(C(=O)Nc2cccc([N+](=O)[O-])c2)csc1-c1ccccc1 | 45 | 85* | 14 | -11 | 3 | -4 | 89*
COC(=O)Cc1ccc(N(Cc2ccccc2F)S(=O)(=O)c2ccc(Cl)cc2)cc1 | -23 | 11 | -1 | 12 | -2 | -5 | .
N#C/C(=C/c1ccc(Sc2nc3ccccc3[nH]2)o1)c1ccccc1F | 13 | 96* | . | 17 | 1 | -3 | 83*
COCCCNC(=O)CCc1nc2cccnc2n1Cc1ccccc1 | -13 | 1 | 5 | -5 | 2 | 1 | .
O=C(CSc1nnc(-c2ccccc2)o1)NC1CC1 | 3 | 0 | -21 | . | -2 | -1 | .
